RORgamma inh – ROR gamma (mouse) transcription inhibition; Drosophila S2 Gal4-RORgamma UAS-luciferase reporter, 20 h; P51450; Potency, µM (highest dose often 53.6 µM), usual class: inhibitors; hit rate 5.4% among 310,000; note: nearly all actives have a fitted effect of over 60% in size
Target sequence (P51450 whole entry, looked up, the tested form may be a part): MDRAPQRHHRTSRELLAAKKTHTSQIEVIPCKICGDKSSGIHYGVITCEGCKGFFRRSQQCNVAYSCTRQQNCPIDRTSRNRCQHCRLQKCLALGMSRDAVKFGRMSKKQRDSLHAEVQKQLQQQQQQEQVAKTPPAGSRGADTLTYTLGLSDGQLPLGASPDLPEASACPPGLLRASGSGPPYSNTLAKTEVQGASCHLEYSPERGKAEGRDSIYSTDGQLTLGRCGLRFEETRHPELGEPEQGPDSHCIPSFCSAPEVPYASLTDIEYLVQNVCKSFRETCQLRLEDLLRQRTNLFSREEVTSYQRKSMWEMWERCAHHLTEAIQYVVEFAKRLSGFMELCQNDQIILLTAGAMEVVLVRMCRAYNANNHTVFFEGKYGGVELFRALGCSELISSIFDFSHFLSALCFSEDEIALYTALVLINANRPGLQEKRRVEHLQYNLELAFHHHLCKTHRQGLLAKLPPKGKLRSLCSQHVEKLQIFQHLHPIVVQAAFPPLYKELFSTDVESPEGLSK
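Stably transfected Drosophila Schneider cells are the test system, with ROR gamma fused to Gal4 and luciferase under UAS control; luminescence is read after 20 hr of 700 uM copper sulfate induction at ambient temperature.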
SW480 rereplic – inducers of DNA re-replication in SW480 colon cancer cells; SW480 DNA re-replication, Hoechst DNA content imaging, 48 h; Potency, µM (titrated, usually from 46.1 µM), usual class: activators; hit rate 1.8% among 340,000; note: nearly all actives have a fitted effect of over 55% in size
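Treated cells incubate 48 hr (37 C, 5% CO2), are stained 40 min with Hoechst, and nuclear fluorescence is enumerated; a rise in nuclei with high DNA signal marks re-replication.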
KB-V1 MDR tox – KB-V1 MDR subline cytotoxicity | KB-V1 MDR cells viability, CellTiter-Glo, 72 h | Potency, µM (series often up to 46.1 µM), usual class: cytotoxic | hit rate 3.4% among 400,000; note: nearly all actives have a fitted effect of over 60% in size
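Following 72 h at 37 degrees C with compound, KB-V1 cell viability was read by CellTiter-Glo luminescence, medium being phenol-red-free DMEM plus 10% FBS; concentration-response parameters came from normalized, curve-fitted qHTS data.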
MCF10A rereplic – DNA re-replication induction in MCF 10a cells | MCF 10A DNA re-replication, Hoechst nuclear intensity, 48 h | Potency, µM (top dose mostly 46.1 µM), usual class: activators | hit rate 2.9% among 350,000 | AID 624296; note: nearly all actives have a fitted effect of over 50% in size
KB-3-1 tox – kills parental KB-3-1 adenocarcinoma cells | KB-3-1 viability, CellTiter-Glo ATP luminescence, 72 h | Potency, µM (series often up to 46.1 µM), most hits filed as cytotoxic | hit rate 1.4% among 400,000; note: nearly all actives have a fitted effect of over 60% in size
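Cells are dispensed, compounds pinned in, plates held at 37 °C for 72 h, then CellTiter-Glo is added and luminescence read after 10 minutes. Cell line: parental KB-3-1 in phenol-red-free DMEM, 10% FBS.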
Gal4-VP16 FLuc – inhibits Gal4-VP16 luciferase reporter, ROR gamma counter-screen; Drosophila S2 Gal4-VP16 UAS-luciferase, luminescence, 20 h; Potency, µM (titrated, usually from 53.6 µM), hits mostly inhibitors; hit rate 3.5% among 310,000; AID 2546;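 note: Gal4-VP16 expression switched on by copper sulfate through the metallothionein promoter; nearly all actives have a fitted effect of over 50% in size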
A number is an active result; [ ] = dose if it differs, or a comment. Rows were chosen to be rich in hits. Some 10% of all compounds tested hit in one or more screens of this group. Calls come from the whole dose curve; as a rule, active = well fitted curve in the direction sought with a large enough effect; inconclusive = small, poorly fitted or top-dose-only effect, or another doubt; inactive = no such curve, though single readings can be large; an effect the other way counts as inactive or inconclusive.

CC(=O)Oc1ccc(-c2csc(Nc3cccc(C)n3)n2)cc1 was read as RORgamma inh 3.2µM, SW480 rereplic inconclusive, KB-V1 MDR tox inconclusive, MCF10A rereplic inconclusive, KB-3-1 tox inconclusive and Gal4-VP16 FLuc 10µM.
Screening O=C(CN1CCCCC1)N/N=C/c1ccc(Cl)cc1Cl returned RORgamma inh inactive, SW480 rereplic inactive, KB-V1 MDR tox inactive, MCF10A rereplic inactive, KB-3-1 tox inactive and Gal4-VP16 FLuc inactive.
Cc1cc(C)c(-c2cc([C@H](C)O/N=C3/[C@H]4OC4[C@@H](O)[C@H]4[C@H]3CCn3c(=O)n(-c5ccccc5)c(=O)n34)on2)c(C)c1 (stereo not given in full) was read as RORgamma inh inactive[10 µM] and Gal4-VP16 FLuc inactive[10 µM].
For OC(c1cccc(Cl)c1)c1ncc(-c2cccc(C(F)(F)F)c2)[nH]1 (stereo not given) the results were KB-V1 MDR tox inactive and KB-3-1 tox inactive.
COCCN1C(=O)N[C@@H](c2cccc(F)c2)C(C(=O)OC)=C1C was read as RORgamma inh inactive, SW480 rereplic inactive, KB-V1 MDR tox inactive, MCF10A rereplic inactive, KB-3-1 tox inactive and Gal4-VP16 FLuc inactive.
Screening CCC(C)NC(=S)Nc1ccc2nc(N3CCOCC3)cc(C)c2c1 (stereo not given) returned RORgamma inh 10µM, SW480 rereplic inactive, KB-V1 MDR tox inactive, MCF10A rereplic inactive, KB-3-1 tox inactive and Gal4-VP16 FLuc inconclusive.
`Cc1ccc(-c2c[n+](CC(=O)OCc3ccccc3)c3n2CCC3)cc1` gave RORgamma inh inactive, SW480 rereplic 9.2µM, KB-V1 MDR tox inactive, MCF10A rereplic inconclusive, KB-3-1 tox inactive and Gal4-VP16 FLuc inactive.
CC1=CC(C)(C)N(S(=O)(=O)c2ccc(C)cc2)c2ccccc21 was read as RORgamma inh inactive, SW480 rereplic inactive, KB-V1 MDR tox inconclusive, MCF10A rereplic inactive, KB-3-1 tox 16µM and Gal4-VP16 FLuc inactive.
Screening C[C@H](O)[C@@H]1CN2CCc3c([nH]c4ccccc34)[C@@H]2C[C@@H]1N(C)C(=S)Nc1ccc(C#N)cc1 returned KB-V1 MDR tox inconclusive and KB-3-1 tox inactive.
`Cc1cc(NC(=O)c2cccc(COc3ccc(Br)cc3)c2)no1` gave RORgamma inh 7.08µM, SW480 rereplic inactive, KB-V1 MDR tox inactive, MCF10A rereplic inactive, KB-3-1 tox inactive and Gal4-VP16 FLuc inconclusive.
For CCCCC/C=C\C/C=C\C/C=C\C/C=C\CCCCCC(N)=O the results were RORgamma inh inactive and Gal4-VP16 FLuc inactive.
For Cc1ncc(CO)c(/C=N/NC(=O)c2ccccc2Br)c1O the results were RORgamma inh 10µM, SW480 rereplic inconclusive, KB-V1 MDR tox inactive, MCF10A rereplic inactive, KB-3-1 tox inactive and Gal4-VP16 FLuc 18µM.
C[C@H](NC(=O)c1[nH]cnc1C(=O)Nc1ccc(CNC(=O)OC(C)(C)C)cc1)C(=O)OC(C)(C)C was read as RORgamma inh 8.91µM, SW480 rereplic inconclusive, KB-V1 MDR tox inactive, MCF10A rereplic inconclusive, KB-3-1 tox inconclusive and Gal4-VP16 FLuc inconclusive.
O=S(=O)(c1ccc(Cl)c(F)c1)N1CCC(c2nc(-c3ccncc3)no2)CC1 was read as RORgamma inh inactive, SW480 rereplic inactive, KB-V1 MDR tox 21µM, MCF10A rereplic inactive, KB-3-1 tox inactive and Gal4-VP16 FLuc inactive.
COc1ccc(C(=O)OCC(=O)NC2CC2)cc1F was read as SW480 rereplic inactive, KB-V1 MDR tox inactive, MCF10A rereplic inactive and KB-3-1 tox inactive.
Screening Cc1ccccc1NC(=S)N(Cc1cccnc1)Cc1ccccc1Cl returned RORgamma inh 2.24µM, SW480 rereplic inactive, KB-V1 MDR tox inconclusive, MCF10A rereplic inactive, KB-3-1 tox inactive and Gal4-VP16 FLuc inactive.
Screening O=C(NCc1ccc2c(c1)OCO2)C1CC(c2ccc(Cl)c(Cl)c2)=NO1 (stereo not given) returned RORgamma inh inactive, SW480 rereplic inactive, KB-V1 MDR tox inactive, MCF10A rereplic 2.59µM, KB-3-1 tox inactive and Gal4-VP16 FLuc inactive.
`CCOC(=O)N1N=C(C)CC1(O)c1ccccc1` (stereo not given) gave RORgamma inh inactive, SW480 rereplic inactive, KB-V1 MDR tox inactive, MCF10A rereplic inactive, KB-3-1 tox inactive and Gal4-VP16 FLuc inactive.
For CC(C)(C)c1ccc(S(=O)(=O)NC(=O)C2(C)CCN2C(=O)c2cccc3ccccc23)cc1 (stereo not given) the results were KB-V1 MDR tox inactive and KB-3-1 tox inactive.
CCc1ccc(CNC(=O)Cc2ccc(NC(=O)C3=C(C)OCCS3)cc2)cc1 was read as RORgamma inh inactive, SW480 rereplic inconclusive, KB-V1 MDR tox 1.16µM, MCF10A rereplic inconclusive, KB-3-1 tox 1.16µM and Gal4-VP16 FLuc inactive.
For O=c1c(-c2cc(F)cc(F)c2)nc2cnc(N3CCOCC3)nc2n1C[C@H]1CCCO1 the results were RORgamma inh inactive and Gal4-VP16 FLuc inactive.
`Cc1cc(C)cc(-n2c3ccc(NC(=O)Cc4cccc5ccccc45)cc3c(=O)n2C)c1` gave KB-V1 MDR tox inconclusive and KB-3-1 tox 5.2µM.
`COc1cc(/C=N/Nc2nc3c(c(=O)n(C)c(=O)n3C)n2Cc2ccccc2)ccc1OC(=O)c1ccco1` gave RORgamma inh inactive, SW480 rereplic inconclusive, KB-V1 MDR tox 9.2µM, MCF10A rereplic inconclusive, KB-3-1 tox inconclusive and Gal4-VP16 FLuc 17.8µM.
For CCn1cc(C(=O)N[C@@H](CC(C)C)C(=O)NCCCn2ccnc2)c(=O)c2cc3c(cc21)OCO3 the results were RORgamma inh inactive, SW480 rereplic 13µM, KB-V1 MDR tox inactive, MCF10A rereplic inactive, KB-3-1 tox inactive and Gal4-VP16 FLuc inactive.
For Cc1ccc(S(=O)(=O)N2CC3C(=O)C[C@@H](c4ccccc4)N(S(=O)(=O)c4cccc(Cl)c4)C3CC2c2ccccc2)cc1 (stereo not given in full) the results were KB-V1 MDR tox inactive and KB-3-1 tox inactive.
`COC(=O)c1cnc(SCc2ccc(Cl)cc2)n1C` gave RORgamma inh inactive, SW480 rereplic inactive, KB-V1 MDR tox inactive, MCF10A rereplic inactive, KB-3-1 tox inactive and Gal4-VP16 FLuc inconclusive.
C=CCn1c(SCC(=O)c2ccccc2)nnc1-c1ccc2c(c1)OCO2 was read as RORgamma inh inactive, SW480 rereplic inconclusive, KB-V1 MDR tox 20.6µM, MCF10A rereplic inconclusive, KB-3-1 tox inactive and Gal4-VP16 FLuc inactive.
C=CCn1c(SCC(=O)c2ccccc2)nnc1-c1cc2ccccc2o1 was read as RORgamma inh inactive, SW480 rereplic inactive, KB-V1 MDR tox inconclusive, MCF10A rereplic inactive, KB-3-1 tox inactive and Gal4-VP16 FLuc inactive.
`Cc1nnc(Sc2cc(NCCCO)c([N+](=O)[O-])c3nonc23)s1` gave RORgamma inh 3.55µM, SW480 rereplic inactive, KB-V1 MDR tox inactive, MCF10A rereplic inactive, KB-3-1 tox inactive and Gal4-VP16 FLuc 6.31µM.
Screening COC(=O)/C(=N\Nc1ccc(Cl)cc1)Sc1nnc(-c2ccc(OC)cc2)n1C returned RORgamma inh 5.62µM, SW480 rereplic inactive, KB-V1 MDR tox inactive, MCF10A rereplic inactive, KB-3-1 tox inactive and Gal4-VP16 FLuc inconclusive.
Screening CN(CC(=O)Nc1ccccc1Cl)C(=O)CCc1nc2ccccc2c(=O)[nH]1 returned SW480 rereplic inactive, KB-V1 MDR tox inactive, MCF10A rereplic inactive and KB-3-1 tox inactive.
For CCCOc1ccc(C(=O)Nc2cc3c(cc2N2CCOCC2)n(C)c(=O)n3C)cc1 the results were KB-V1 MDR tox inconclusive and KB-3-1 tox inactive.
`Nc1ccccc1Sc1nc2ccccc2[nH]1` gave RORgamma inh 3.5µM, SW480 rereplic inconclusive, KB-V1 MDR tox inconclusive, MCF10A rereplic inactive, KB-3-1 tox inconclusive and Gal4-VP16 FLuc 13µM.

Source: PubChem BioAssay
